In all, about 200,000 compounds went through this assay and about 780 (0.39%) were called active. This excerpt belongs to a sample that is enriched for actives. Unmarked numbers belong to inactive results. Rule as the data show it: active = TR-FRET ratio above about 2000; inactive = the rest.

The assay in a line: detection-format interference in TR-FRET ratio – biochemical, artefact control for PPARgamma SRC-2 agonist project, primary screen (AID 1049). Particulars: TR-FRET artefact counter-screen; at 8 µM; hits give high values.
For the compound `COc1cc(-n2c(=S)[nH]c3ccc(C)cc3c2=O)c(Cl)cc1Cl`, the TR-FRET ratio is 2140 (active).
The same measure for `O=c1c2ccccc2nc(-c2ccccc2)n1-c1ccccn1`: 1550; for `CCCn1c(C(=O)c2ccccc2OC)nc2ccccc21`: 1400.
As to `Cc1cccc(-n2c(O)c(C=NC34CN5CN(CN(C5)C3)C4)c(=O)[nH]c2=O)c1`, the TR-FRET ratio is 1640.
For the compound `O=c1[nH]c(=O)n(-c2ccccc2)c(O)c1C=NC12CN3CN(CN(C3)C1)C2`, the TR-FRET ratio was 1500.
`O=C(COC(=O)Cc1ccccc1)Nc1ccc(F)cc1`: the TR-FRET ratio is 1600.
The same measure for `CSC1=NP(=S)(SC)N(C)c2nc3n(c21)CCC3` (stereo not given): 3350 (active).
As for `CN(C)c1nc(N(C)C)nc(N(C#N)CCCl)n1`, the TR-FRET ratio is 1800.
With `OC1/C(=C/c2ccc(C(F)(F)F)cc2)N2CCC1CC2` (stereo not given), the TR-FRET ratio was 1710.
Take `Cc1ccc(C)c(NC2=NCCCS2)c1`: the TR-FRET ratio was 1500.

The values above are taken from PubChem BioAssay AID1049 (The Scripps Research Institute Molecular Screening Center, 2008).
